This is a sample that favours compounds with a hit; in the whole collection about 21% have one here.
DRD3 agonist = activates the human D3 dopamine receptor | D3R DiscoveRx beta-arrestin cells, luminescence, 90 min | max activation, % | actives 0.58% (n = 410,000); in the data active = max activation above about 30%; note: 0% is about no effect
Target sequence (P35462 whole entry, looked up): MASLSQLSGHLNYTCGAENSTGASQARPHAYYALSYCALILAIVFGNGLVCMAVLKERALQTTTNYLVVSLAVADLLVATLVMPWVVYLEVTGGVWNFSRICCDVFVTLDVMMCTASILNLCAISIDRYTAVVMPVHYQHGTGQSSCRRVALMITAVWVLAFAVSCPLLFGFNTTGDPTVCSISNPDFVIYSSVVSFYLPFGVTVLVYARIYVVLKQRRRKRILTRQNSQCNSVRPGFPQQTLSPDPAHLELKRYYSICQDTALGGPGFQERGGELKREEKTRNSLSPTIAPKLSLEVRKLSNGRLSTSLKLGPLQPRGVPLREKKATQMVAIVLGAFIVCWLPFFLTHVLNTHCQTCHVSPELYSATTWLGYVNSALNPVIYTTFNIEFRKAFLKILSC
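Cells at 1500/well, incubated overnight, then treated with pinned compounds (dopamine as control) for 90 min at 37 degrees C. DiscoveRx reagent added for 30 - 60 minutes at room temperature; luminescence read.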
IL-1B inflam inh = inhibitors of inflammasome signaling (IL-1 beta secretion) | THP-1 LPS/ATP IL-1B secretion, AlphaLISA, 16 h; active compounds read low | activity change, % at 57.5 µM | actives 4.7% (n = 360,000) | AID 743279; in the data active = activity change below about -50%; inconclusive = mostly about -30% to -49%; note: % is set by controls: 0 for no effect and ±100 for the full control effect
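THP-1 cells pretreated 1 hr with compounds (up to 57.5 uM final), then stimulated with LPS (250 ng/mL final) plus ATP (1.25 mM final); secreted IL-1B measured by AlphaLISA after 16 hr, decreased signal indicating inhibition.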
DT40 TDP1 no CPT = qHTS for Inhibitors of human tyrosyl-DNA phosphodiesterase 1 (TDP1): qHTS in cells in absence of CPT; DT40 Tdp1-/- hTDP1 cells, no CPT, ATP luminescence, 48 h; Potency, µM (top dose mostly 46.2 µM), inactives show top-dose activity change, negative = growth inhibition, most hits filed as inhibitors; actives 15% (n = 420,000); AID 686978, 2013; note: potency is the fitted concentration of half-maximal effect; % is set by controls: 0 for no effect and ±100 for the full control effect; nearly all actives have a fitted effect of over 55% in size
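Chicken DT40 Tdp1-/- cells stably complemented with human TDP1 were seeded at 400 cells/well with DMSO in place of 20 nM camptothecin. After compound pinning, cells grew at least 48 hr at 37 °C; viability read by CellTiter-Glo luminescence.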
DRD3 antagonist = antagonists of human D3 dopamine receptor; P35462; D3R cells, DiscoveRx beta-arrestin luminescence, antagonist mode; active compounds read low; max response, negative = inhibition, %; actives 2.5% (n = 360,000); AID 652054; in the data active = max response below about -50%; inconclusive = no clear call, values can overlap the other calls; note: % is set by controls: 0 for no effect and ±100 for the full control effect
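Cells plated overnight at 1500 cells/well, then exposed to library compounds with dopamine controls for 90 minutes at 37 degrees C. DiscoveRx reagent added for 30–60 minutes at room temperature; luminescence read, quantitative HTS format.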
ClpP mod = qHTS Assay for Activators of ClpP; ATP-dependent Clp protease proteolytic subunit (Bacillus subtilis (strain 168)), P80244; purified B. subtilis ClpP, FRET peptide cleavage, 20 min; Potency, µM (top dose mostly 57.5 µM), inactives show at the top dose activity change, negative = active; actives 1.9% (n = 340,000); AID 651965, 2013; active = well fitted falling curve with a large enough effect; inconclusive = small, poorly fitted or top-dose-only effect; inactive = no such curve, though single readings can be large or run the other way; note: potency is the fitted concentration of half-maximal effect; the source files actives as falling curves though it sought activators and does not explain the sign; nearly all actives have a fitted effect of over 65% in size
Target sequence (P80244 whole entry, looked up): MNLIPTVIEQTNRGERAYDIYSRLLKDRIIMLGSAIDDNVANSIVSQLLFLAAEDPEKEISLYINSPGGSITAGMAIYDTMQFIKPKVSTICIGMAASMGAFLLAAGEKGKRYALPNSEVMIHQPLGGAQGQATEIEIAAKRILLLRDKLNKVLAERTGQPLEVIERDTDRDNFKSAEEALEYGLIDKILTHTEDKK
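FRET quenching reversal measured ClpP activation: 10 microg/mL B. subtilis ClpP at pH 8 with the FRET-FV decapeptide, read at 430 nm after 320 nm excitation. The 20-min minus 0-min signal was scaled between DMSO/no-enzyme wells and ADEP (5.8 microM final).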
DT40 TDP1 CPT = growth inhibition of DT40 Tdp1-/-;hTDP1 cells with camptothecin (screen for TDP1 inhibitors) | chicken DT40 Tdp1-/-;hTDP1 cells + 20 nM CPT, ATP luminescence, 48 h | Potency, µM (top dose mostly 46.2 µM), inactives show at the highest dose activity change, negative = growth inhibition, actives largely listed as inhibitors | actives 12% (n = 420,000) | AID 686979; note: potency is the fitted concentration of half-maximal effect; % is set by controls: 0 for no effect and ±100 for the full control effect; nearly all actives have a fitted effect of over 55% in size
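Cell growth measured by CellTiter-Glo luminescence after a minimum 48 h, 37 C compound exposure with 20 nM CPT in Tdp1-knockout DT40 cells stably expressing hTDP1, seeded 400/well; qHTS titration format.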
Active calls of the source: *; ? = inconclusive; · = no result given; [ ] = remark or other dose. Unless noted, calls come from the whole dose curve; as a rule, active = well fitted inhibition curve with a large enough effect; inconclusive = small, poorly fitted or top-dose-only effect; inactive = flat fitted curve, though single readings scatter.

SMILES | DRD3 agonist | IL-1B inflam inh | DT40 TDP1 no CPT | DRD3 antagonist | ClpP mod | DT40 TDP1 CPT
CCOC1=C2CN(S(=O)(=O)c3ccc(C)cc3)[C@@H](c3cccc4ccccc34)C[C@H]2[C@H]2C(=O)N(c3ccccc3)C(=O)[C@H]2C1 | 5.0 | -6.4 | 5.7% | 0.0 | -2.1% | 2.3%
CC(C)=CCc1c(-c2ccc(O)cc2O)oc2cc3c(c(O)c2c1=O)C=CC(C)(C)O3 | 6.2 | ? | 23.1µM* | -3.0 | 1.8% | 23.1µM*
Cc1ccc(C(=O)N2CCN(c3ccccc3)CC2)cc1NC(=O)c1nsc2ccccc12 | -10.8 | · | ? | · | 8.4% | 20.6µM*
Cc1csc2nc(-c3cccc(NC(=O)C(C)C)c3)cn12 | -21.3 | · | ? | · | -0.4% | ?
CCCOc1ccc(-c2c(C(=O)N/N=C/c3cccnc3)nnn2-c2nonc2N)cc1 | 4.3 | 23.6 | 9.8% | 24.6 | -3.2% | 10.1%
CC1(C)CC[C@]2(C(=O)O)CC[C@]3(C)C(=CCC4[C@@]5(C)CC[C@H](O)C(C)(C)C5[C@H](O)C[C@]43C)C2C1 (some centres not stated) | · | · | -19.6% | · | · | 3.3%
Cc1ccc2c(c1)N(C(=O)CCC(=O)NCc1cccc(Cl)c1)CC(C)O2 (configuration not stated) | -3.3 | ? | 16.4µM* | -26.8 | -0.1% | ?
Cc1nn2c(=O)cc(CN(C)c3ccccc3)nc2s1 | 7.9 | · | 11.5% | · | 1.4% | 5.7%
CS(=O)(=O)N1CCN(c2ccccc2NC(=O)c2cccc3ccccc23)CC1 | 0.2 | -7.9 | -13.4% | 20.9 | 1.0% | -0.4%
CS(=O)(=O)N1CCCC(c2nc(-c3ccc(S(=O)(=O)NCc4ccccc4)cc3)no2)C1 (configuration not stated) | -3.7 | 0.0 | 10.3µM* | -15.8 | -2.3% | 13µM*
Cc1ccc2nc(-c3ccccc3)c(Cc3cccc(Cl)c3)n2c1 | -12.2 | -5.3 | 18.4µM* | -4.8 | 4.7% | 20.6µM*
Fc1ccccc1OCCCn1ccnc1 | -7.1 | 60.4 | 0.6% | -6.6 | 0.1% | -12.7%
Cc1cc(C)cc(OCC(=O)Nc2c(C)ccc3nsnc23)c1 | -11.2 | · | -25.5% | · | -7.5% | ?
CC(=O)Nc1nc2ccccc2n1CCOc1ccccc1Cl | -2.3 | 26.7 | 14.6µM* | -24.6 | 33.2% | ?
O=C(COC(=O)Cc1c[nH]c2ccccc12)Nc1ccccc1C(F)(F)F | -3.9 | 12.5 | -0.2% | -25.3 | -1.0% | -18.6%
CN(C)C(CNc1ncnc2sc3c(c12)CCCC3)c1ccco1 (configuration not stated) | -15.2 | -11.4 | 23.1µM* | -25.1 | 0.0% | ?
O=[N+]([O-])c1cc([N+](=O)[O-])c(Oc2cc(F)ccc2F)cc1NN1CCCCC1 | -0.8 | -0.4 | ? | ? | 0.2% | ?
O=C(NNc1ccccc1F)c1sccc1Cl | · | · | ? | · | -0.7% | -21.1%
Cc1ccc(NC(=O)CNCC2CCCCC2)cc1S(=O)(=O)N(C)C | -21.6 | -23.4 | ? | -24.9 | 1.4% | 16.4µM*
CC(Oc1ccc(Br)cc1)C(=O)Nc1nc(-c2ccccn2)cs1 (configuration not stated) | -13.1 | -99.3* | 3.26µM* | -18.2 | -0.4% | 4.61µM*
O=C(Nc1ccccc1)C1CC2CCC1C2 (configuration not stated) | 2.4 | 8.9 | 14.6% | -11.2 | -0.2% | 12.3%
CCN1CCC2(CC1)N=C(c1ccc(F)cc1)C(=S)N2C(=O)c1ccc(C(C)(C)C)cc1 | -0.2 | -19.4 | -11.2% | 5.4 | -1.4% | ?
CC(OC(=O)c1cc(S(=O)(=O)N2CCOCC2)ccc1F)C(=O)NCc1ccc2c(c1)OCO2 (configuration not stated) | 10.2 | -10.0 | -0.4% | 0.0 | -1.9% | 8.8%
CC(=O)c1nn(-c2cccc(Br)c2)cc1C(=O)c1ccc(Cl)cc1 | 7.0 | 11.5 | 7.31µM* | 31.1 | · | ?
CCCn1nnc(NC(=S)NC(=O)c2ccc(-c3ccc(Br)cc3)o2)n1 | -1.4 | 16.7 | ? | -25.6 | 3.7% | ?
SMILES | DRD3 agonist | IL-1B inflam inh | DT40 TDP1 no CPT | DRD3 antagonist | ClpP mod | DT40 TDP1 CPT
Cc1noc(/C=C/c2ccco2)c1S(=O)(=O)N1CCC(C(=O)Nc2ccc(F)c(Cl)c2)CC1 | 2.0 | · | 4.61µM* | · | -7.9% | 5.17µM*
CCC(=O)Nc1ccc(-c2nc3ccccc3c(=O)o2)cc1 | -1.4 | 7.0 | 0.3% | 9.1 | · | 3.5%
Cc1cccc(OC(=O)c2cc(-c3ccc(Cl)cc3)on2)c1C | -7.9 | · | -14.0% | · | 0.9% | -10.9%
Cc1c(OCc2ccccc2)cccc1OCc1ccccc1 | 1.6 | 6.3 | -5.0% | 0.0 | 1.5% | -2.3%
CCN(c1ccccc1)S(=O)(=O)c1ccc(Cl)c(C(=O)N2CCCC2)c1 | 1.7 | 31.7 | 14.6µM* | 21.1 | -0.2% | ?
CCOc1ccc(NS(=O)(=O)c2ccc3[nH]cc(C(=O)NCC4CCCO4)c(=O)c3c2)cc1 (configuration not stated) | -2.0 | 33.9 | -15.6% | -55.2* | -1.6% | -13.5%
COc1ccc(OCC(=O)Nc2ccc3c(c2)nc(CCn2ccccc2=O)n3C)cc1 | 14.1 | 0.9 | -2.2% | 9.2 | -1.5% | -13.0%
CCCNC(=O)c1ccc2c(c1)nc1n2CCCCC1 | -16.2 | · | -18.3% | · | -0.3% | -6.7%
CCOC(=O)NC1(Nc2cccc(Cl)c2)Oc2ccccc2O1 | -14.2 | 10.1 | 23.1µM* | -6.8 | 1.5% | ?
CCCSc1nnc2c(n1)OC(c1cccs1)Nc1ccc(Br)cc1-2 (configuration not stated) | 9.0 | · | -25.8% | · | -1.1% | -8.7%
COc1ccc2c(c1)sc(=NC(=O)CS(=O)(=O)c1ccc(F)cc1)n2C | 1.7 | -8.0 | 20.6µM* | 11.7 | -7.8% | ?
COC(=O)C[C@H]1N(S(=O)(=O)c2ccc(C)cc2)C(C(C)C)CC1(C(=O)OC)C(=O)OC (some centres not stated) | -2.9 | -19.6 | ? | -3.9 | -3.4% | ?
COc1ccc(NC(=O)c2c(-c3ccc(C)cc3)nnc3ccccc23)c(OC)c1 | -1.3 | · | 16.4µM* | · | 0.5% | 18.4µM*
CCOC1=C2CN(S(=O)(=O)c3ccc(C)cc3)C(c3cccc(Cl)c3)CC2NC(c2ccccc2)C1 (configuration not stated) | 9.7 | -14.5 | ? | 10.0 | -3.3% | 18.4µM*
O=C(CC(c1ccccc1)c1ccccc1)N1CCN(c2ccccn2)CC1 | 1.4 | -24.6 | 18.4µM* | -1.1 | 1.0% | ?
CCCCOc1ccc(C(=O)NCC(=O)N2CCN(Cc3ccc4c(c3)OCO4)CC2)cc1 | -4.2 | -6.1 | 13µM* | 0.0 | -0.4% | ?
CC(=O)N1c2ccc(S(=O)(=O)N(C)CC(=O)Nc3ccccc3C)cc2CC1C (configuration not stated) | 2.9 | 6.1 | -8.5% | -0.8 | -2.5% | -26.3%
CC(C)c1ccc(NC(=O)c2cccc(Br)c2)cc1 | 0.7 | -52.2* | ? | 6.2 | 1.8% | -26.1%

Bioassay records deposited in PubChem BioAssay by National Center for Advancing Translational Sciences (NCATS).
